Values without a mark were called inactive. Results filed as inconclusive are left out. Activity calls are given as the source filed them. Unless noted, the call rests on the fitted dose curve; in most records, active means well fitted curve in the direction sought with a large enough effect in the repeat runs; inconclusive means weak or mixed curves; inactive means no such curve, though single readings can be large; an effect the other way counts as inactive or inconclusive.

Assay [1] in a line: qHTS assay to identify small molecule agonists of the TGF-beta/Smad signaling pathway - cell viability counter screen (AID 1346829). Further: top concentration of the series differs between compounds; nearly all actives have a fitted effect of over 45% in size. In outline: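 Compound-treated SBE-bla HEK 293T cells (5 hr, 37 C) were assessed for viability with CellTiter-Glo in parallel with the reporter read.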
(In general: Quantitative high-throughput screening tests each substance at several concentrations.)

The nature of assay [2]: qHTS assay to identify small molecule agonists of the TGF-beta/Smad signaling pathway (AID 1346859; active means well fitted activation curve with a large enough effect in the signal ratio in the repeat runs, not every such curve was filed as active; the % refers to the signal ratio; further: series mostly up to about 77 µM). In outline: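 After overnight seeding, SBE-bla HEK 293T cells are dosed with compounds in DMSO and kept 5 hr at 37 C, 5% CO2. LiveBLAzer-type FRET substrate is then applied for 2 hr at room temperature.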
For assay [3], the target named is Thyrotropin-releasing hormone receptor (Homo sapiens) (UniProt P34981). Put plainly: qHTS assay to identify small molecule antagonists of the thyrotropin-releasing hormone receptor (TRHR) signaling pathway (AID 1346877; active means well fitted inhibition curve with a large enough effect in the repeat runs, not every such curve was filed as active; further: series mostly up to about 51 µM). In outline: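 Antagonism is measured as suppression of the calcium response to 1 nM TRH in TRHR-HEK293 cells that have been dye-loaded for 2 h at 37 °C after overnight plating. Each compound is tested at 15 concentrations in triplicate.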
Chain of Thyrotropin-releasing hormone receptor (Homo sapiens) (P34981 whole entry, looked up): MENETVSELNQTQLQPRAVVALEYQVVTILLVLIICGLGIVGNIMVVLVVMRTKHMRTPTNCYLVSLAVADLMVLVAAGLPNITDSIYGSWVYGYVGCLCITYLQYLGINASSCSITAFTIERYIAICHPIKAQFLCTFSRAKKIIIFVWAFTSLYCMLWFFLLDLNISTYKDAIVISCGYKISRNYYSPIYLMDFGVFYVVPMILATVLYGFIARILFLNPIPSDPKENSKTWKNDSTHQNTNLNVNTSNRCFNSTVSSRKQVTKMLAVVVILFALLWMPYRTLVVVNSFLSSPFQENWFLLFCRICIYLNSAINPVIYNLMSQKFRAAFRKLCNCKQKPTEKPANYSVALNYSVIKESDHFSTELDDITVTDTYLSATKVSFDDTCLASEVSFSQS

Assay [4] shares this target. Put plainly: qHTS assay to identify small molecule agonists of the thyrotropin-releasing hormone receptor (TRHR) signaling pathway (AID 1346891; calls by dose curve;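 further: HEK293 cells expressing TRHR with calcium dye readout; series mostly up to about 58 µM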). The gist of the method:
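Compounds were tested as agonists at 15 concentrations, in triplicate, on TRHR-Hek293 cells; calcium-sensitive dye fluorescence was recorded for 3 min following addition.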

The nature of assay [5]: Human pregnane X receptor (PXR) small molecule agonists, qHTS cell viability counter screen (AID 1346977). Further: nearly all actives have a fitted effect of over 50% in size. The gist of the method:
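Viability counter screen: CellTiter-Fluor signal in PXR-Luc HepG2 cells, 24hr compound exposure, 37C, 5% CO2.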

Assay [6] can be described thus: Caspase-3/7 induction in HepG2 cells by small molecules, qHTS assay (AID 1346978). Further: nearly all actives have a fitted effect of over 15% in size. The gist of the method:
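Wild-type HepG2 cells, 2,000/well, settled 5 hr at 37 C and 5% CO2, then compound-treated for 17 hr; caspase-3/7 activity read by luminescent Caspase-Glo 3/7 after 30 min at room temperature.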

Assay [7] can be described thus: Caspase-3/7 induction in CHO-K1 cells by small molecules, qHTS assay (AID 1346980). Further: nearly all actives have a fitted effect of over 15% in size. In outline: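 Wild-type CHO-K1 cells exposed to compounds for 17hr at 37 C, 5% CO2. Caspase-3/7 activity then measured by Caspase-Glo 3/7 luminescence after 30min at room temperature.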
A short description of assay [8]: Caspase-3/7 induction in HepG2 cells by small molecules, qHTS cell viability counter screen (AID 1346981). Further: series mostly up to about 92 µM; nearly all actives have a fitted effect of over 30% in size. In outline:
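Cell viability is measured as a cytotoxicity counter screen alongside the Caspase-Glo 3/7 readout in identical wells. Wild-type HepG2 cells are treated with test compounds for 16 hr at 37 C before CellTiter-Fluor addition and a 1-hr incubation.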

In assay [9] the target is Cytochrome P450 2D6 (Homo sapiens) (UniProt P10635). The assay is described as follows: Cytochrome P450 Family 2 Subfamily D Member 6 (CYP2D6) small molecule antagonists: luciferase reporter qHTS assay (AID 1671196). Further: nearly all actives have a fitted effect of over 50% in size. Further: potency means the concentration at half of the fitted maximal effect. The gist of the method:
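Enzyme and proluciferin substrate were first combined with test chemical for 10 min at room temperature. Adding NADPH regeneration solution started a 1 h reaction, stopped with luciferin detection reagent and read by luminescence 20 min later.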
In general terms: A reporter such as luciferase makes a cellular process visible.

The target of assay [10] is Cytochrome P450 1A2 (Homo sapiens) (UniProt P05177). The assay is described as follows: Cytochrome P450 Family 1 Subfamily A Member 2 (CYP1A2) small molecule antagonists: luciferase reporter qHTS assay (AID 1671199). Further: nearly all actives have a fitted effect of over 50% in size. Further: potency means the concentration at half of the fitted maximal effect. In outline:
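Compounds were incubated with CYP1A2 and a luminogenic proluciferin substrate for 10 min at room temperature before the reaction was started with NADPH regeneration solution. After 1 h, detection reagent was added and light output, proportional to CYP activity, was recorded.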

Assay [11] concerns the target Voltage-gated inwardly rectifying potassium channel KCNH2 (Homo sapiens) (UniProt Q12809). Put plainly: Human Ether-a-go-go-Related Gene (hERG) channel small molecule antagonists: fluorescence cell-based qHTS assay (AID 1671200). Further: nearly all actives have a fitted effect of over 50% in size. Further: potency means the concentration at half of the fitted maximal effect. In outline:
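Thallium served as the potassium surrogate; its influx into dye-loaded U2OS cells carrying the channel was measured by fluorescence over 2 min.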
A general note: Block of hERG is tested as a sign of cardiac risk.

Assay [12] concerns the target Nuclear receptor subfamily 1 group I member 2 (Homo sapiens) (UniProt O75469). Put plainly: Human pregnane X receptor (PXR) small molecule agonists, qHTS assay (AID 1346982). Further: nearly all actives have a fitted effect of over 35% in size. Further: potency means the concentration at half of the fitted maximal effect. In outline:
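Cells: HepG2 stably carrying PXR-Luc. Medium held 5% charcoal-stripped FBS. Compounds in DMSO added after 5 hr plating, incubated 24 hr, then luminescence quantified with ONE-Glo.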

Assay [13] concerns the target Cytochrome P450 2C19 (Homo sapiens) (UniProt P33261). The assay is described as follows: Cytochrome P450 Family 2 Subfamily C Member 19 (CYP2C19) small molecule antagonists: luciferase reporter qHTS assay (AID 1671197). Further: nearly all actives have a fitted effect of over 65% in size. Further: potency means the concentration at half of the fitted maximal effect. In outline: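 P450-Glo CYP2C19 screening system; proluciferin substrate; DMSO compound stocks; 10 min RT preincubation; NADPH regeneration, 1 h at 37C; luciferin detection reagent, 20 min RT; luminescence as RLU.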

For assay [14], the target named is Cytochrome P450 3A4 (Homo sapiens) (UniProt P08684). Put plainly: Cytochrome P450 Family 3 Subfamily A Member 4 (CYP3A4) small molecule antagonists: luciferase reporter qHTS assay (AID 1671201). Further: nearly all actives have a fitted effect of over 50% in size. Further: potency means the concentration at half of the fitted maximal effect. In outline:
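Relative luminescence units after 20 min with luciferin detection reagent served as read-out. Beforehand, CYP3A4 turned over a proluciferin substrate for 1 h at room temperature with NADPH regeneration, following 10 min compound preincubation.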

For assay [15], the target named is Cytochrome P450 2C9 (Homo sapiens) (UniProt P11712). Put plainly: Cytochrome P450 Family 2 Subfamily C Member 9 (CYP2C9) small molecule antagonists: luciferase reporter qHTS assay (AID 1671198). In outline: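 P450-Glo proluciferin substrate with CYP2C9 enzyme; 10 min RT preincubation, then NADPH regeneration 1 h at 37C; luciferin detection reagent 20 min RT, luminescence in relative luminescence units.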
Chain of Cytochrome P450 2C9 (Homo sapiens) (P11712 whole entry, looked up): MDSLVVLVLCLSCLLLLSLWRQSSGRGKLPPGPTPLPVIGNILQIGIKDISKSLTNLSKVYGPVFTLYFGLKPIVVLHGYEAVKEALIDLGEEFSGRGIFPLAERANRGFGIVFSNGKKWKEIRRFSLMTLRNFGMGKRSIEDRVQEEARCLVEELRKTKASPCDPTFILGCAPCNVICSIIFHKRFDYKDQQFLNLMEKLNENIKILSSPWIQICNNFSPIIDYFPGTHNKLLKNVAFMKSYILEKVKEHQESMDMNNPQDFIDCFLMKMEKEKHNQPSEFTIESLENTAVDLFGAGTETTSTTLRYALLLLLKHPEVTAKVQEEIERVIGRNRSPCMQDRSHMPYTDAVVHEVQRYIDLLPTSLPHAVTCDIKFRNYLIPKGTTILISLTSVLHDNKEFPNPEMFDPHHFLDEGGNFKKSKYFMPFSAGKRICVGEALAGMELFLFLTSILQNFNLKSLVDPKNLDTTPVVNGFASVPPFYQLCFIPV

Assay [16] has as its target Nuclear receptor subfamily 1 group I member 2 (Rattus norvegicus) (UniProt Q9R1A7). Put plainly: Rat pregnane X receptor (rPXR) activation by small molecules, qHTS assay (AID 1346983). Further: nearly all actives have a fitted effect of over 20% in size. Conditions: rPXR luciferase reporter cells, One-Glo luminescence, 24 h; max activation: hits give high values. In outline: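 Cell-based rPXR activation assay: rPXR cells, 2,000 per well, rested 5hr at 37 C, then exposed to compounds in DMSO for 24 hr at 37 C. Luciferase activity read by One-Glo luminescence after 30 min at room temperature.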

The target of assay [17] is Nuclear receptor subfamily 1 group I member 2 (Homo sapiens) (UniProt O75469). The assay is described as follows: CYP3A4 induction through human pregnane X receptor (PXR) by small molecules, qHTS assay (AID 1346984). Further: nearly all actives have a fitted effect of over 40% in size. The gist of the method: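 Quantitative HTS in DPX-2 cells, i.e. HepG2 transfected with PXR response element and CYP3A4-promoter luciferase. Compounds in DMSO incubated 24hr at 37C; then P450-Glo CYP3A4 substrate, 3uM final, 3hr; One-Glo luminescence.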
Chain of Nuclear receptor subfamily 1 group I member 2 (Homo sapiens) (O75469 whole entry, looked up): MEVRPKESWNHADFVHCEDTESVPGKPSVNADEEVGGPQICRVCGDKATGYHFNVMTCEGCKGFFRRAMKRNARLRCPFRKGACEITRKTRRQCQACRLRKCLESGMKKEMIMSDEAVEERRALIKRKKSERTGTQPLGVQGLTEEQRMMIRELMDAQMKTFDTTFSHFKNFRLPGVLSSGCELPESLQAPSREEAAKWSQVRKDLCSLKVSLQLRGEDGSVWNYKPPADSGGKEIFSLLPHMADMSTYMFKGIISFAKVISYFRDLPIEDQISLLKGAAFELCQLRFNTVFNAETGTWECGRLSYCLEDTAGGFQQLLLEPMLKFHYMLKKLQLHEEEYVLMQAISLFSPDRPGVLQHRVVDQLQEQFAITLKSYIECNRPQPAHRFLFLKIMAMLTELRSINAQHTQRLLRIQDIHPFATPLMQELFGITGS

Assay [18] shares this target. The assay is described as follows: Human pregnane X receptor (PXR) activation by small molecules, qHTS assay (AID 1346985). Further: nearly all actives have a fitted effect of over 40% in size. The gist of the method:
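DPX-2 cells (HepG2 co-transfected with a PXR response element and a CYP3A4-promoter luciferase construct) were seeded at 2,000 per well, rested 5 hr at 37C, then exposed to DMSO-dissolved compounds for 24 hr. Activation was read as luciferase luminescence.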
On the % scale 0 is the no-effect control and ±100 the full control effect.

Chain of Cytochrome P450 2D6 (Homo sapiens) (P10635 whole entry, looked up): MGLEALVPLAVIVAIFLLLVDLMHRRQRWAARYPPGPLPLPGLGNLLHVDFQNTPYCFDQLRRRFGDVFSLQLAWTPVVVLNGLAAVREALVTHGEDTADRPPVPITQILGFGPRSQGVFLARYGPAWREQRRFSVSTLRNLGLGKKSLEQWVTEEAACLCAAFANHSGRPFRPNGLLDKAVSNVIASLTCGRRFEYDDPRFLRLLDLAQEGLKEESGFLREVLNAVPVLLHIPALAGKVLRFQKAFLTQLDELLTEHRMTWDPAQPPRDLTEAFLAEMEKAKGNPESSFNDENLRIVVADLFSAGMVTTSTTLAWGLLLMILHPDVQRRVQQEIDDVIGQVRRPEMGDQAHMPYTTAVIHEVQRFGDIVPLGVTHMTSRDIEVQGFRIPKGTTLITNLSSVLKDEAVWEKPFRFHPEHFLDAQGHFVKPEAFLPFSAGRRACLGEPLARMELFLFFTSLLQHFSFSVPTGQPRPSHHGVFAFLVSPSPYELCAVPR
Chain of Voltage-gated inwardly rectifying potassium channel KCNH2 (Homo sapiens) (Q12809 whole entry, looked up): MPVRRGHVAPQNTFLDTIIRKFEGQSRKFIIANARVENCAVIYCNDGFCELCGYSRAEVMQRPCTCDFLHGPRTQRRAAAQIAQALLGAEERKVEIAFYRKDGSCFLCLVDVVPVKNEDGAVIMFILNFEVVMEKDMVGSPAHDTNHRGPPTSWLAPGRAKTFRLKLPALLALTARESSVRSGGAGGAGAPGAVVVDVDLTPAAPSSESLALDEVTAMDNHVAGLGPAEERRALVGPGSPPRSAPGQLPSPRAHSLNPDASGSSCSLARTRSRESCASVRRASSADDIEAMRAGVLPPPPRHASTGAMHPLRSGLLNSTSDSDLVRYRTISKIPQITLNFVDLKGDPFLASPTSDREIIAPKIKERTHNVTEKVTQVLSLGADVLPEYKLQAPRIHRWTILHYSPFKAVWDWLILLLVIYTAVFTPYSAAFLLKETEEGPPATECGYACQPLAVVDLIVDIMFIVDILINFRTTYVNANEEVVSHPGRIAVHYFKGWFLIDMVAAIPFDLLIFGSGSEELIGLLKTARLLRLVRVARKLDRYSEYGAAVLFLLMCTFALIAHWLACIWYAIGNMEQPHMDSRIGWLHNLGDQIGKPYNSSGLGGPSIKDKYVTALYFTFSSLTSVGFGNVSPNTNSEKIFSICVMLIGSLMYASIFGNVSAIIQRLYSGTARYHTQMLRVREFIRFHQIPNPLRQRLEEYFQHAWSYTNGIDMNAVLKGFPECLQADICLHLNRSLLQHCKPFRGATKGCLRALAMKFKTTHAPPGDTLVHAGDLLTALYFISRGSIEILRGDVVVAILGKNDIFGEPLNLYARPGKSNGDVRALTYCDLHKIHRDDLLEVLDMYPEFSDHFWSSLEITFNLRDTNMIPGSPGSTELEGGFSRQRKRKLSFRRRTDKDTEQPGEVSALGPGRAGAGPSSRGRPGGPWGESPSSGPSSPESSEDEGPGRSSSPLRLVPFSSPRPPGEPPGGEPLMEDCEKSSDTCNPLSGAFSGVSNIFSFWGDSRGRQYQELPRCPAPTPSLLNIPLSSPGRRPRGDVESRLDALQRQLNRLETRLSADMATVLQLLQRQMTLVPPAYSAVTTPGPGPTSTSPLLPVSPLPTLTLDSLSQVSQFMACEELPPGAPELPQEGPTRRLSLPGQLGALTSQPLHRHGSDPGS
Chain of Cytochrome P450 1A2 (Homo sapiens) (P05177 whole entry, looked up): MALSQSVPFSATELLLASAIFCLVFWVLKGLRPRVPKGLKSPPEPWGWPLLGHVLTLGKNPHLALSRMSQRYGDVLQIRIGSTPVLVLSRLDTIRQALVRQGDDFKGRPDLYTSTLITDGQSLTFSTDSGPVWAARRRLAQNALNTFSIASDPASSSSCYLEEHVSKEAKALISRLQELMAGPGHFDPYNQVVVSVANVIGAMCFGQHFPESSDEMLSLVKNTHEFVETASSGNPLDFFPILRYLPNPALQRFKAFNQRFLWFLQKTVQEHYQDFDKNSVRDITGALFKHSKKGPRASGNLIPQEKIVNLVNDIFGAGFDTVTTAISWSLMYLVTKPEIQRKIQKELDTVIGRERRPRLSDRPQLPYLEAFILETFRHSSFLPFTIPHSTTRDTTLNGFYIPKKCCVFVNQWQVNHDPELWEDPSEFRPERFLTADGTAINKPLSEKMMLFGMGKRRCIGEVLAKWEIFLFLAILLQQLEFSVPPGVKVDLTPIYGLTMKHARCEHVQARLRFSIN
Chain of Cytochrome P450 3A4 (Homo sapiens) (P08684 whole entry, looked up): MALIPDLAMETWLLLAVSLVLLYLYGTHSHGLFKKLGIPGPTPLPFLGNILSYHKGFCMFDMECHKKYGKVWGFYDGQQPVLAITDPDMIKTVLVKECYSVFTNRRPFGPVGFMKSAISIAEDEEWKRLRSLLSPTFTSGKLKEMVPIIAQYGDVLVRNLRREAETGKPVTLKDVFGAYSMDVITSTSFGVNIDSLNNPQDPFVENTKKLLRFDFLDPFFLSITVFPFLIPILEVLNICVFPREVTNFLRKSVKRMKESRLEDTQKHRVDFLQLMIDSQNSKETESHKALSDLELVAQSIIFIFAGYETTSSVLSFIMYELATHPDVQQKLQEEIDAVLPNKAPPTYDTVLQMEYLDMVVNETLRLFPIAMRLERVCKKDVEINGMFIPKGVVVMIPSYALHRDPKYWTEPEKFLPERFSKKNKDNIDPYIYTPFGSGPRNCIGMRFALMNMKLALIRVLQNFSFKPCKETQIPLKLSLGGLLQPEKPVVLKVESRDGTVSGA
Chain of Cytochrome P450 2C19 (Homo sapiens) (P33261 whole entry, looked up): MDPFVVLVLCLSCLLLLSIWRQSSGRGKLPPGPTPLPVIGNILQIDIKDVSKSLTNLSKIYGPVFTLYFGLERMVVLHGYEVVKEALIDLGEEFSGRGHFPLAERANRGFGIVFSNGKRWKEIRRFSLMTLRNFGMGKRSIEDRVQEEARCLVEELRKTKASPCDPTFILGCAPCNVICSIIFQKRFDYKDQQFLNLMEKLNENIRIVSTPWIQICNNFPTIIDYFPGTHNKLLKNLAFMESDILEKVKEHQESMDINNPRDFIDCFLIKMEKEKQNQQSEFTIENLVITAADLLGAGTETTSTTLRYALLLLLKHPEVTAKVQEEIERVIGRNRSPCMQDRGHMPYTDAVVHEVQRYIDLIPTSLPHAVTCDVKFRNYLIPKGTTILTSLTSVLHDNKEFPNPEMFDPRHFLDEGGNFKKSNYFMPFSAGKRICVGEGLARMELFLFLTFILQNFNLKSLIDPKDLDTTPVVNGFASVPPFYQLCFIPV
Chain of Nuclear receptor subfamily 1 group I member 2 (Rattus norvegicus) (Q9R1A7 whole entry, looked up): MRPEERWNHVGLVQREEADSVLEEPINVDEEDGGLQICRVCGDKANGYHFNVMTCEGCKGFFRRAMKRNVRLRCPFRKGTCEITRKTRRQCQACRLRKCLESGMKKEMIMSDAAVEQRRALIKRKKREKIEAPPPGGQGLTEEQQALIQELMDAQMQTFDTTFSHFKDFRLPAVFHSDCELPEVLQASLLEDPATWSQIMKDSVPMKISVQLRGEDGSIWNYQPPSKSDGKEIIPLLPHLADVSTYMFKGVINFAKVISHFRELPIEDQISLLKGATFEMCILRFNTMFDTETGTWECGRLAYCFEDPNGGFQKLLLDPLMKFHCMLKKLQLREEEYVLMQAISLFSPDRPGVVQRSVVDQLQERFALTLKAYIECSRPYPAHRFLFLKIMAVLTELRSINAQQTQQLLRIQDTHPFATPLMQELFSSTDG

For `CCCCC(CC)CNC(=O)CC(C)OC(=O)CCC(=O)O` (centres undefined), the result in assay [1], in assay [2], in assay [3], in assay [4], in [6] and in assay [7] was inactive. Further, the Potency result in assay [5], in [8], in [10] and in assay [11] was “inactive” throughout. The Potency in assay [9] is 17.4 µM (active).

As to `OCCCCCCCl`, the call in assay [1], in assay [2], in assay [3], in [4], in [6] and in [7] was inactive. Moreover, the Potency result in assay [5], in assay [8], in assay [12], in assay [9], in assay [13] and in assay [10] was “inactive” in each case. Further, the Potency result in assay [11] and in assay [14] was “inactive” in each case.

Take `CC1=CC[C@H](CC=O)C1(C)C`: the compound was classed as inactive in assay [1], in assay [2], in assay [3], in assay [4], in assay [6] and in assay [7]. The Potency result in [5], in [8], in assay [9], in assay [13] and in assay [11] was “inactive” throughout. For the same compound, the Potency in assay [12] was 48.6 µM (active); in [10] it was 31.7 µM (active).

For `C[Si]1(C)N[Si](C)(C)N[Si](C)(C)N1`, the outcome in [1], in assay [2], in assay [3], in assay [4], in [6] and in assay [7] was inactive. Besides, the Potency result in [5], in [8], in [12], in assay [9] and in assay [11] was “inactive” throughout. The Potency in [13] was 50.2 µM (active); in assay [14], 6.33 µM (active).

Turning to `CC(=O)OC[C@H]1O[C@@H](OC(C)=O)[C@H](OC(C)=O)[C@@H]1OC(C)=O`, the compound was classed as inactive in [1], in assay [2], in assay [3], in assay [4] and in assay [6]. The Potency entry in assay [5], in [8], in [12], in assay [9], in [13] and in assay [15] was “inactive” each time. The Potency entry in assay [10], in assay [11] and in assay [14] was “inactive” each time.

For `C=CCOc1cc(Cl)ccc1C(=O)NCCN(CC)CC`, the outcome in [1], in assay [2], in assay [3], in assay [4], in assay [6] and in assay [7] was inactive. Further, the Potency result in assay [5], in assay [8], in assay [12] and in [15] was “inactive” each time. Moreover, the Potency in assay [9] is 0.275 µM (active); in assay [13], 6.92 µM (active); in [10], 2.57 µM (active); in [11], 9.52 µM (active).

With `CO/N=C(/C(=O)N[C@@H]1C(=O)N2C(C(=O)O)=C(Cn3nnc(C)n3)CS[C@H]12)c1csc(N)n1`, the call in [1], in assay [2], in [3], in assay [4], in assay [6] and in assay [7] was inactive. The Potency result in assay [5], in assay [8], in [12], in assay [9], in assay [13] and in [15] was “inactive” each time. Also, the Potency entry in assay [10], in assay [11] and in assay [14] was “inactive” throughout.

With `CCNC(=O)/C=C/c1cccc(Br)c1`, the compound was called inactive in assay [1], in assay [2], in [3], in [4], in [6] and in assay [7]. The outcome in assay [17] was inactive. Further, the Potency entry in assay [5], in assay [18], in assay [9], in assay [13] and in assay [11] was “inactive” each time. Besides, the Potency was 26.6 µM (active) in [12] and 2.57 µM (active) in assay [10]. Further, in assay [16], the max activation was 11.4%.

Values taken from PubChem BioAssay (Tox21).
